Structures are written as SMILES. Unmarked numbers belong to inactive results. Activity calls are given as the source filed them.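 How the source made its calls: active means inhibition reaching about 16% in any single replicate (limit read from the data); inactive means the rest.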

The target of the experiment is Hexokinase HKDC1 (Homo sapiens) (UniProt Q2TB90). In words: HKDC1 hexokinase inhibitors, confirmation, biochemical, single concentration (AID 504710). Particulars: recombinant HKDC1, G6PDH/diaphorase/resazurin fluorescence; at 20 µM; stronger effect = higher value. In general terms: The colour change of resazurin is a common sign of viable cells or microbes.
Sequence of Hexokinase HKDC1 (Homo sapiens) (Q2TB90 whole entry, looked up): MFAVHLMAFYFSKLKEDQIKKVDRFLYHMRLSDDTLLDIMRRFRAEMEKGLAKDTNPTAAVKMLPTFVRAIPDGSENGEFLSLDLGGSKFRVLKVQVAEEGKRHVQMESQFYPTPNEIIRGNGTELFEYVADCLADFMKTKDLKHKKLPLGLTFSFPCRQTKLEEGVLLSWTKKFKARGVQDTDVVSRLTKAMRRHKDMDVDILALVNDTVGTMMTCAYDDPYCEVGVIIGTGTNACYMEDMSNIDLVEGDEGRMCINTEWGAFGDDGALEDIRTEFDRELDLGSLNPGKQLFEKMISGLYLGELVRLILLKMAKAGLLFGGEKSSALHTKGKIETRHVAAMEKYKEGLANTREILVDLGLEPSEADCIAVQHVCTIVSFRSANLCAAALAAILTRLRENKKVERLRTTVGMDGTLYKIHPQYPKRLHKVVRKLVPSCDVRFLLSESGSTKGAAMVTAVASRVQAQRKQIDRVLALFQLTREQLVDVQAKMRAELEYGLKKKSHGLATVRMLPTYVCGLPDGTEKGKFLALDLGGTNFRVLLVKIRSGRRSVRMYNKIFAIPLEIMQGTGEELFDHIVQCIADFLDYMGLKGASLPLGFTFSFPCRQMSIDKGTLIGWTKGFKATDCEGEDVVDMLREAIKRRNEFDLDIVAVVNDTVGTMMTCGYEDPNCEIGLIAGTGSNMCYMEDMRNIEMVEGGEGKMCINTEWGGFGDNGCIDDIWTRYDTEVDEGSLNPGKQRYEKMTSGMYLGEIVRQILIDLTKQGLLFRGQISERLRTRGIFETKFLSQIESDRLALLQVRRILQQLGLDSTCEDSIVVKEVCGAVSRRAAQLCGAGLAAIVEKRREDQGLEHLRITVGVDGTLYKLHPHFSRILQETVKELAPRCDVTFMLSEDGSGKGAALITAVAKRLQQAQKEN
For orientation: inhibition means the change of the read-out against control, counted positive when it falls. For `Cc1cccc(C)c1Nc1nnc(SCc2cn3cccc(C)c3n2)s1`, the inhibition was 54.1% (active). In the case of `CCN=C1NN=C(c2ccc(C)cc2)CS1` it was -52%. Take `CC(=O)C1=C(c2cccc([N+](=O)[O-])c2)N(C(C)=O)n2c(C)nnc2S1`: the inhibition is -387%. Under `O=C(O)c1cc(O)c2c(c1)[C@@H]([C@H]1c3cc(C(=O)O)cc(O)c3C(=O)c3c(O[C@@H]4O[C@H](CO)[C@@H](O)[C@H](O)[C@H]4O)cccc31)c1cccc(O[C@@H]3O[C@H](CO)[C@@H](O)[C@H](O)[C@H]3O)c1C2=O` stands 34.1% (active).

For `CC(C)(C)c1nnc(N/N=C/c2cc(Br)ccc2O)n(N)c1=O`, the inhibition was -48.8%. Take `COC(=O)c1ccc(NCc2cc(O)ccc2O)cc1`: the inhibition is 65.1% (active). Under `COC1=C(OC)C(=O)C(Sc2ccc3ccccc3c2)=CC1=O` stands 71.3% (active); under `NS(=O)(=O)c1ccc(N=Nc2c(=O)[nH]n3c(=O)c4c([nH]c23)CCCC4)cc1`, 72.5% (active). `O=C(NC(=S)NNC(=O)c1cnccn1)c1ccc(F)cc1`: the inhibition is -36.1%. In the case of `CCOC(=O)CSc1nc2ccc(C)cc2n2cnnc12` it was 63.8% (active); in that of `Cc1cc(C)c(S(=O)(=O)/N=C2\C=C(Nc3ccc(C(=O)O)cc3)C(=O)c3ccccc32)c(C)c1`, 39.5% (active); in that of `CC(=O)N(C1=C(Cl)C(=O)c2ccccc2C1=O)c1ccc(C(=O)O)cc1`, 64.4% (active). Under `CN1c2ccc(C=O)c3c(C=O)ccc(c23)N(C)C1(C)C` stands 61.2% (active). Under `CCOc1ccccc1Nc1nnc(SCc2nnc(-c3cc(OC)c(OC)c(OC)c3)o2)s1` stands 44.7% (active); under `CN(C)Cc1cc(O)c(CN(C)C)cc1O`, 70.3% (active). Consider `Cc1ccccc1N=C1NN=C(c2ccccc2F)CS1`, for which the inhibition was -40.3%.

Consider `CC(=O)n1cc(N(C(=O)CCl)c2ccc([N+](=O)[O-])cc2)c2ccccc21`, for which the inhibition is 40.9% (active).

Regarding `Cc1cc(C)n2nc(SCc3nnc(SCc4ccccc4Cl)s3)nc2n1`, the inhibition was 43% (active). With `Cn1c(-c2ccccc2)c(C(=O)CC#N)c2ccccc21`, the inhibition was -42%. Under `Cn1cnnc1SC1c2cccc3cccc(c23)C1NS(=O)(=O)c1ccccc1` (configuration not stated) stands -64%. In the case of `CCCc1nc2c(c(=O)c3ccccc3n2C)c(=O)n1-c1ccc(F)cc1` it was 58.5% (active); in that of `O=C(O)c1cc(O)c2c(c1)[C@H]([C@H]1c3cc(C(=O)O)cc(O)c3C(=O)c3c(O[C@@H]4O[C@H](CO)[C@@H](O)[C@H](O)[C@H]4O)cccc31)c1cccc(OC3O[C@H](CO)[C@@H](O)[C@H](O)[C@H]3O)c1C2=O` (some centres not stated), 52.1% (active). Under `COc1ncnc2c1oc1nc(C(C)C)c3c(c12)CC(C)(C)OC3` stands 43.5% (active); under `CCOc1ccc(-n2c(C)cc(C(=O)CCl)c2C)cc1`, 28.5% (active). As for `CC(=O)NC1C(=O)N(CCN2CCOCC2)c2ccc(Cl)cc21` (configuration not stated), the inhibition was 60.6% (active). Under `CCOC(=O)C1=C(Cc2ccc(Cl)cc2)C(=O)c2ccccc2C1=O` stands 39.3% (active). On to `O=C(COC(=O)c1n[nH]c2ccccc12)c1cccc(Br)c1`, for which the inhibition is -30.5%. Under `COc1cc(NC(=O)c2cnc(N)s2)cc(C(=O)Nc2cccc(C(F)(F)F)c2)c1` stands 41.2% (active); under `NC(=NCc1ccc2c(c1)OCO2)NC(=O)c1ccccc1`, 16.7% (active). In the case of `N#Cc1c(SCC(=O)Nc2nc3ccc(Br)cc3s2)sc2c(O)cc(=O)[nH]c12` it was 44.9% (active); in that of `CSc1nc(N)nc2c1ncn2CC(=O)N[C@H](C)c1cccc2ccccc12`, -73.5%. Under `COc1ccc(N=C2NN=C(c3ccc4c(c3)OCCO4)CS2)cc1` stands -33.1%; under `Cc1ccc(S(=O)(=O)/N=C2\C=C(Nc3cccc(C(=O)O)c3)C(=O)c3ccccc32)cc1`, 79.9% (active).

Consider `COc1ccc(S(=O)(=O)Nc2ccc(O)c3ccccc23)cc1`, for which the inhibition is 51.2% (active). Under `CC1=NOC(=O)/C1=C\c1ccc(-c2ccc(Cl)cc2Cl)o1` stands 47.4% (active); under `Cc1cc2cc(CCNC(=O)c3ccc(S(=O)(=O)N4CCCC4)cc3)c(=O)[nH]c2cc1C`, 53.2% (active); under `CC1COCC(C)N1C1=C(Cl)C(=O)c2ccccc2C1=O` (configuration not stated), 43.5% (active).

The values are drawn from PubChem BioAssay AID504710 (Sanford-Burnham Center for Chemical Genomics, 2011).
